Here are results for 23 molecules from PubChem BioAssay AID898 (University of Pittsburgh Molecular Library Screening Center, 2007).

Molecules are shown by their SMILES. Hit rate of the full screen: of about 140,000 compounds, about 220 (0.16%) were called active. For the sample, actives were picked, then their nearest neighbours and some compounds at random. Unmarked numbers belong to inactive results. No stated cut-off is given here; in the data, active means inhibition above about 50%; inactive means the rest.

The assay deals with YopH tyrosine phosphatase [Yersinia enterocolitica]. The experiment in a line: inhibition of Yersinia YopH phosphatase – biochemical, fluorescence Ex485/Em525, primary screen (AID 898). Particulars: active compounds read high, concentration not given here.
`COC1=CCC2([N+](=O)[O-])CN(CC(=O)O)CC1([N+](=O)[O-])C2` (stereo not drawn): the inhibition is -24.9%.
The same measure for `NNc1nc2c(Cl)cccc2s1`: -22%; for `CC1=C(C)CC(C(=O)NNC(=O)c2csc3c2CCC(C(C)(C)C)C3)C(C(=O)O)C1` (stereo not drawn): -33.4%; for `CCOc1ccccc1N1CCN(C(=S)Nc2ccc(S(N)(=O)=O)cc2)CC1`: -2.91%.
As for `Cc1ccc(S(=O)(=O)Nc2nc(C)cc(N/N=C/c3ccc(O)cc3)n2)cc1`, the inhibition is -24.5%.
The same measure for `CC(NC(=O)C(=O)NN=C1CCC(C(C)(C)C)CC1)c1ccccc1` (stereo not drawn): -22%; for `CCCCCOc1ccc(/C=C/C(=O)NCCc2nc3ccccc3[nH]2)cc1OC`: -36.7%.
On to `Cc1ccc(C)c(NC(=O)C(OC(=O)c2ccc(C)s2)c2ccccc2)c1` (stereo not drawn), for which the inhibition was -11.6%.
The same measure for `Cc1cc([N+](=O)[O-])nn1CC(=O)Nc1ccc(Cc2ccncc2)cc1`: -27.8%.
Turning to `COCCCN(C(=S)Nc1c(C)cc(C)cc1C)C(C)c1ccncc1` (stereo not drawn), the inhibition is -22.6%.
The same measure for `CN(C)c1ccc(/C=N/N(Cc2ccccc2)c2ccccc2)cc1`: -23.4%; for `O=C(COc1nc2ccccc2nc1N1CCOCC1)NCC(F)(F)F`: -21.6%; for `COc1cc(C(=S)NC2CCCCC2)ccc1O`: -30.2%.
Consider `COCCNC(=O)c1ccccc1NS(=O)(=O)c1ccc(C)c([N+](=O)[O-])c1`, for which the inhibition was -4.7%.
Under `COC(=O)C1=NNC2(c3ccc(C)cc3)C(=O)N(c3cccc(C)c3C)C(=O)C12` (stereo not drawn) stands -28.4%.
Under `CCc1ccc(NC(=O)C(C)OC(=O)/C=C/c2cccc([N+](=O)[O-])c2)cc1` (stereo not drawn) stands -14.1%; under `Cc1ccc2c(CC(=O)NCc3cccs3)coc2c1`, -29.9%.
Under `COc1ccc(C(CC(=O)c2ccccc2)S(=O)(=O)c2ccccc2)cc1` (stereo not drawn) stands -12.2%; under `N#Cc1c(-c2ccc(F)cc2)cc(C2CC2)nc1SCC(=O)c1cccs1`, -21.7%.
Regarding `CCOc1ncccc1C(=O)N(CC)CC(=O)Nc1ccc(NC(C)=O)cc1`, the inhibition is -14.7%.
Consider `COc1ccc(OC)c(C(=O)CSc2nnc(-c3cccs3)o2)c1`, for which the inhibition was -17.3%.
Under `C[n+]1ccccc1C1CCCC/C1=N\Nc1ccc([N+](=O)[O-])cc1[N+](=O)[O-]` (stereo not drawn) stands 3.63%; under `O=c1cc(-c2ccccc2)[nH]c2cc(F)ccc12`, -25.5%.

The term inhibition denotes the change of the read-out against control, counted positive when it falls.
